The full list was thinned out, with hits kept by preference.
Pf Dd2 growth: Plasmodium falciparum Dd2 growth inhibition | P. falciparum Dd2 growth, SYBR Green, 72 h | Potency, µM (titrated, usually from 28.9 µM), hits mostly inhibitors | 120,000 tested, 4.3% active | AID 1347417; active means well fitted inhibition curve with a large enough effect; further: nearly all actives have a fitted effect of over 65% in size
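Readout: SYBR Green fluorescence, 485 nm excitation, 535 nm emission, after ~16 h lysis at 37C. Before that, Dd2-infected red cells (2.5% hematocrit) grew 72 h with compound, 29 uM top final concentration.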
Numbers stand for hits; [ ] = remark or other dose.

`CCOc1cc(=O)n2c(c1C(=O)NC1CC1)CCCCC2` gave Pf Dd2 growth inactive.
`COc1cc2c(cc1OCc1ccccc1)N(C(=O)c1ccccc1OC)CC21CCN(C)CC1` gave Pf Dd2 growth 4µM.
`CS(=O)(=O)N1C[C@@H]2C[C@H]1C(=O)N(Cc1ccc(OC(F)(F)F)cc1)c1ccccc1O2` gave Pf Dd2 growth inactive.
Cn1nccc1C(=O)NC1CCN(c2cc(-c3ccccc3)[nH]n2)CC1 was read as Pf Dd2 growth inactive.
COc1cc2c(cc1OC)CN(C(=O)C[C@@H]1CCNC[C@@H]1Cc1cc(CN3CCCCC3)on1)CC2 was read as Pf Dd2 growth inactive.
For Cn1nccc1CN1CCn2c(nn(-c3ccc(C(F)(F)F)cc3)c2=O)C1 the results were Pf Dd2 growth inactive.
CN1CCN(C(=O)N2CCC(c3nccn3CC3CC3)CC2)CC1 was read as Pf Dd2 growth inactive.
For CCc1ccc(CN2CCCC(CO)(Cc3ccc(F)cc3F)C2)cc1 (stereo not given) the results were Pf Dd2 growth inactive.
Screening Cc1ccc2nc(CO[C@H]3CN(Cc4ccccn4)C[C@H]3F)[nH]c2c1 returned Pf Dd2 growth inactive.
For COc1cccc([S+](=O)([O-])N2CCc3nc(C4CC4)nc(-c4ccc(Cl)cc4)c3CC2)c1 the results were Pf Dd2 growth 13µM.
Cc1ccccc1CN1C[C@@H]2C(=O)N(CCc3ccccc3)C(=O)[C@@H]2C1 was read as Pf Dd2 growth inactive.
Screening COc1cc2c(cc1OCc1ccccc1)NC(=O)C21CCN(c2ncccn2)CC1 returned Pf Dd2 growth 4.5µM.
COC(=O)CN1C(=O)[C@@H]2C[C@@H](O)CN2C2(CNC2)C1=O was read as Pf Dd2 growth inactive.
`O=C(CCc1ccccc1)N1CCC(c2n[nH]c(=O)n2Cc2ccc(F)cc2)CC1` gave Pf Dd2 growth inactive.
Cc1ccc(C(=O)N2CCC(Cn3c(C)cnc3C3CCC3)CC2)cn1 was read as Pf Dd2 growth inactive.
COc1cc2c(cc1OCc1ccccc1)N(C(=O)c1ccc3[nH]ccc3c1)CC21CCN(C)CC1 was read as Pf Dd2 growth inactive.
Screening COc1cc2c(cc1Oc1ccccc1)NC(=O)C21CCN(c2ncccn2)CC1 returned Pf Dd2 growth inactive.
Cc1cnc(C2CCC2)n1CC1CCN(C(=O)C(C)c2ccccc2)CC1 (stereo not given) was read as Pf Dd2 growth 8.9µM.
For COc1ccc(-c2nc(C(C)C)nc3c2CN([S+](=O)([O-])c2cccc(C(F)(F)F)c2)CC3)cc1 the results were Pf Dd2 growth inactive.
For NC1CCCN(Cc2ccccc2F)C1 (stereo not given) the results were Pf Dd2 growth inactive.
Screening CS(=O)(=O)NC[C@H]1C[C@@H]2CCN1C[C@@H]2CN1CCc2ccccc2C1 returned Pf Dd2 growth inactive.
O=C(C1CCC1)N1CCn2c(nnc2[C@@H]2C[C@@H](O)CN2Cc2ccccc2)C1 was read as Pf Dd2 growth inactive.
`COc1ccc([S+](=O)([O-])N2CC3(CCN(CC(=O)O)CC3)c3cc(OC)c(OCC4CCCC4)cc32)cc1` gave Pf Dd2 growth inactive.
For CCc1noc(-c2nc(-c3ccc(OC)c(F)c3)no2)n1 the results were Pf Dd2 growth inactive.
`Cc1cc(C(=O)N2CCC3(CCNCC3)CC2)c2cccc(C)c2n1` gave Pf Dd2 growth inactive.
For COc1cc2c(cc1OCc1ccccc1)NC(=O)C21CCN(Cc2ccccc2)CC1 the results were Pf Dd2 growth inactive.
Screening COc1cccc(N2CCN(C(=O)c3cccn3-c3nnc(N4CCCCC4)s3)CC2)c1 returned Pf Dd2 growth inactive.
`Cc1ccc(Nc2c(-c3ccc(N4CCOCC4)cc3)nc3cccc(C)n23)cc1` gave Pf Dd2 growth inactive.
`COc1cc2c(cc1OCc1ccccc1)NC(=O)C21CCN(Cc2ccncc2)CC1` gave Pf Dd2 growth 13µM.
Screening Cc1noc(C)c1C(=O)N1CCC2(CC1)NCCc1c2[nH]c2ccccc12 returned Pf Dd2 growth inactive.
Screening Cc1ccc(OCc2nc(C3CCCN3)no2)cc1 (stereo not given) returned Pf Dd2 growth inactive.
Cn1cnc(S(=O)(=O)N2CCCC(c3nnnn3-c3ccccc3)C2)c1 (stereo not given) was read as Pf Dd2 growth inactive.
CCOc1cccc(CN2CC(c3nc(Cc4cccnc4)no3)C2)c1 was read as Pf Dd2 growth inactive.
For Cc1cc(CN2CCc3nc(C(C)C)nc(-c4ccc(Cl)cc4)c3CC2)no1 the results were Pf Dd2 growth 8.9µM.
For Cc1ccc2c(c1)N1C(=O)OC[C@@H]1CCN(C1CCOCC1)C2 the results were Pf Dd2 growth inactive.
Screening N#Cc1ccccc1CN1CCc2nc(N3CCOCC3)[nH]c(=O)c2CC1 returned Pf Dd2 growth inactive[5.79 µM].
Screening CC(C)CCN1C[C@@H]2C(=O)N(CCc3ccccc3)C(=O)[C@@H]2C1 returned Pf Dd2 growth 8.9µM.
For CCOC(=O)C1=C(C)N=C2SC=C(CC(=O)NC3CC3)N2C1c1cccc([N+](=O)[O-])c1 (stereo not given) the results were Pf Dd2 growth inactive.
